Shown are actives, neighbours in structure and some others; about 2% of the full set was active somewhere.
DAGLB inhibitor: diacylglycerol lipase beta (human) inhibition | HEK293T DAGLB membrane lysate, EnzChek fluorogenic substrate | 340,000 tested, 0.059% active | inhibition, % at 5.17 µM | Q8NCG7 | AID 504411; in the data active means inhibition above about 34%;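 further: 0% = enzyme with vehicle and 100% = wells lacking enzyme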
Neddyl block: blocks human cullin neddylation; P61081+Q13564; TR-FRET cullin neddylation, biochemical; inhibition, % at 25 µM; 360,000 tested, 0.58% active; AID 651699; in the data active means inhibition above about 36%
NadD inh: inhibitors of Staphylococcus aureus NadD; purified NadD enzyme, colorimetric absorbance read-out; inhibition, % at 20 µM; 360,000 tested, 0.78% active; in the data active means inhibition above about 26%
sPLA2-III inh: Inhibits HGIII-sPLA2 liposome hydrolysis, primary screen; Q9NZ20; QFRET BODIPY PC-A2 liposome hydrolysis, fluorescence; inhibition, % at 12.2 µM; 370,000 tested, 0.56% active;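 active means inhibition above mean plus 3 SD of compounds lying within the high and low control bounds, cut at about 19% in these data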;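 further: 0% = median of test compound wells and 100% = no enzyme DMSO wells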
Target sequence (Q9NZ20 whole entry, looked up): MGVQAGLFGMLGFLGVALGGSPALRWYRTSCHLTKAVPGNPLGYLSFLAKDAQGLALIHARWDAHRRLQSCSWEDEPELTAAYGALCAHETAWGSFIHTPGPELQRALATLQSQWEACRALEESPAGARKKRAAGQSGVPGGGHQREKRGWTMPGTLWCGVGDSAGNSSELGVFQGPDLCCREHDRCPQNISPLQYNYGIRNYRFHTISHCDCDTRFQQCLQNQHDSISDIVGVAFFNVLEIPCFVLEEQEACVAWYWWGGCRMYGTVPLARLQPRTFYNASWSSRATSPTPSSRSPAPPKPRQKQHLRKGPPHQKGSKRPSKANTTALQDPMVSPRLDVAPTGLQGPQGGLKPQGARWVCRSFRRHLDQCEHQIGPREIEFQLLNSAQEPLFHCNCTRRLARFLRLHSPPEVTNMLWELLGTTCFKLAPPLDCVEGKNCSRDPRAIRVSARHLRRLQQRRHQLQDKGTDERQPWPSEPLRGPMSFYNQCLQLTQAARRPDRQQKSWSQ
ARNT TACC3 PPI: disrupts binding between human ARNT and TACC3. Q9Y6A5. AlphaScreen His-ARNT PAS-B/GST-TACC3 binding, luminescence; TACC3 fragment carries E629A point mutation. inhibition, % at 9.99 µM. 390,000 tested, 0.66% active. AID 623870;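 active means mean inhibition of replicates at least 50% and at least half of replicates each reaching 50%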;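 further: 0% = complete ARNT plus TACC3 wells and 100% = ARNT alone without TACC3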
Neddyl inh conf: cullin neddylation inhibition, confirmation; shares compounds with Neddyl block; AID 652217; 1,800 tested, 13% active; calls only at 25 µM; TR-FRET cullin neddylation biochemical assay; in the data active means inhibition above about 40%;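 further: neddylation substrate is the cullin 1 ring ligase complex with SKP2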
* marks the source's active call; other numbers are inactive results; i = inactive; / = not tested or not shown; + = active, no number.

SMILES | DAGLB inhibitor | Neddyl block | NadD inh | sPLA2-III inh | ARNT TACC3 PPI | Neddyl inh conf
O=C(N/N=C/C=C\c1ccco1)c1ccccn1 | 2.0 | 61.1* | 4.6 | -7.3 | 67.7* | i
NC(=O)[C@@H]1[C@H]2C(=O)O[C@H](c3ccccc3)[C@H](c3ccccc3)N2[C@H](c2ccc(O)cc2)[C@@]12C(=O)Nc1ccc(C#CC3=CCCCC3)cc12 | / | / | / | / | 13.2 | /
O=C(N/N=C/c1cc([N+](=O)[O-])cc([N+](=O)[O-])c1O)/C(=C\c1cccs1)NC(=O)c1ccccc1 | 20.7 | -43.5 | 38.9* | -7.5 | -8.4 | /
CC(C)c1ccc(/C=C/C(=O)NC(=S)Nc2ccc(CN3CCOCC3)cc2)cc1 | -4.7 | 40.2* | 1.9 | -0.9 | / | i
COCC#Cc1cnc2c(c1)C(=O)N([C@@H](C)CO)C[C@@H](C)[C@@H](CN(C)C)O2 | / | / | / | / | -0.6 | /
COCCNC(=O)C[C@H]1CC[C@@H]2[C@H](COC[C@H](O)CN2C(=O)Nc2ccccc2OC)O1 | / | / | / | / | -3.8 | /
CCCc1c(C(=O)N/N=C/c2ccc(OC)c(OCc3ccccc3)c2)nnn1-c1nonc1N | 0.1 | 42.4* | 12.0 | -2.2 | 33.6 | i
COc1ccc2c(c1)c(C(=O)CNc1nc(C)cs1)c(C)n2C | 1.6 | 39.0* | 4.9 | 13.9 | 17.9 | i
CN(C)c1ccc(NC2=C(Cl)C(=O)c3ccccc3C2=O)cc1 | 21.6 | -18.4 | -2.9 | 15.5 | 52.8* | /
CN(/N=C/c1cccnc1)c1cnc2ccccc2n1 | -0.4 | 45.1* | -6.7 | 3.1 | 2.4 | i
COc1cccc(/C=N/NC(=O)C(=O)N2CCCC2)c1OC | 0.2 | 0.5 | -7.5 | -1.0 | -3.3 | /
O=C(CSc1nnc2c(n1)[nH]c1ccc(F)cc12)Nc1ccccc1F | -3.0 | -10.3 | -3.4 | -0.2 | -1.0 | /
C[C@H](CO)N1C[C@H](C)[C@H](CN(C)Cc2ccncc2)Oc2ncc(C#CC3CCCC3)cc2C1=O | / | / | / | / | -2.7 | /
C[C@H]1CN([C@@H](C)CO)C(=O)c2cc(C3=CCCCC3)cnc2O[C@H]1CN(C)Cc1ccccc1 | / | / | / | / | 4.1 | /
C/C=C/c1ccc([C@@H]2[C@@H](CO)N(C(C)=O)[C@@H]2CNC(=O)CC2CC2)cc1 | / | / | / | / | -3.7 | /
CCN(CC)S(=O)(=O)c1cccc(-c2cn3cc(C)ccc3n2)c1 | -5.1 | 39.3* | -0.2 | 0.0 | -2.6 | i
COc1cccc(N=c2oc3ccccc3cc2-c2nc3ccccc3[nH]2)c1 | -1.0 | 42.4* | -3.8 | 0.0 | 4.3 | /
COc1ccc(-c2nc3c4ccccc4ccn3c2CN2CCCCC2)cc1OC | -2.5 | 42.5* | -1.6 | -6.9 | 4.2 | i
CCOc1ccc2[nH]c(=O)c(CN(CCO)Cc3nnnn3CCc3ccccc3)cc2c1 | 3.4 | 46.2* | -3.6 | -6.3 | -4.5 | i
Nc1ccc2cc3ccccc3cc2c1 | 2.7 | 15.4 | 12.3 | 12.2 | / | /
O=C(N/N=C/c1cn(Cc2ccccc2)c2ccccc12)c1cc(O)cc(O)c1 | -1.4 | 41.1* | 8.4 | -11.7 | 33.2 | +
CNc1ncnc(Sc2nc(N)nc3nc[nH]c23)c1[N+](=O)[O-] | -4.3 | -16.0 | 2.1 | 1.8 | -2.2 | /
O=C(C[C@@H]1CC[C@@H](NC(=O)NC2CCCC2)[C@H](CO)O1)NCc1ccc(F)cc1 | / | / | / | / | 2.5 | /
Cc1ccc(C)c(-c2cc(C(=O)Nc3nccs3)c3ccccc3n2)c1 | -1.4 | 1.6 | 14.1 | 3.0 | 0.9 | /
CCN(CC)c1ccc(/C=N/NC(=O)c2c(Cl)c(C)nn2C)cc1 | 2.3 | 38.2* | 1.3 | -3.2 | -2.9 | i
SMILES | DAGLB inhibitor | Neddyl block | NadD inh | sPLA2-III inh | ARNT TACC3 PPI | Neddyl inh conf
COc1ccc(NC2=Nc3ccccc3N3C2=Nc2c(c(C)nn2-c2ccc(C)cc2)C3c2cccnc2)cc1 (configuration not stated) | 1.5 | / | 17.1 | 1.3 | 4.1 | /
CCN(CC)c1cc(C)c2cc(NC(=O)c3ccccc3OC)ccc2n1 | -0.4 | 42.7* | -6.0 | -1.8 | -1.1 | i
C/C(CC(=O)NC1CCCCC1)=N\NC(=O)c1ccccn1 | -3.9 | 5.7 | -5.8 | -3.3 | 13.2 | /
O=C(C[C@H]1C=C[C@@H](NC(=O)c2cccc(F)c2)[C@@H](CO)O1)NCc1ccc(Oc2ccccc2)cc1 | / | / | / | / | -13.7 | /
Cc1ccc2c3c([nH]c2c1)C(=O)CC(C)(C)S3 | -0.1 | 46.0* | -10.0 | -3.2 | 0.0 | i
C/C=C/c1ccc2c(c1)O[C@H](CN(C)Cc1ccncc1)[C@@H](C)CN([C@@H](C)CO)S2(=O)=O | / | / | / | / | -5.1 | /
Cc1cccc(NC(=S)N/N=C2\CC(C)(C)Oc3ccc(O)cc32)c1 | 1.7 | 32.3 | 4.1 | 7.2 | 8.2 | /
Cc1cc(C(=O)Nc2cccc3c2O[C@H](CN(C)Cc2ccc(C(=O)O)cc2)[C@H](C)CN([C@H](C)CO)C3=O)n(C)n1 | / | / | / | / | -7.1 | /
COC(=O)c1cc(=O)nc2sc(-c3cccs3)nn12 | -2.8 | 48.9* | -1.7 | -1.4 | -0.7 | i
COc1cccc(NC(=S)N/N=C2\CC(C)(C)Oc3ccc(O)cc32)c1 | 0.5 | 43.2* | 3.4 | 13.3 | 14.8 | i
CN(C)c1ccc(/C=N/NC(=O)C2CC2c2ccccc2)cc1 (configuration not stated) | 2.6 | 53.8* | 0.2 | -4.0 | / | +
Brc1ccc(-c2ccc(/C=N/Nc3nc(N4CCOCC4)nc(N4CCOCC4)n3)o2)cc1 | 0.9 | 45.6* | -7.2 | 0.4 | -5.6 | i
C[C@@H]1CN([C@H](C)CO)C(=O)c2cc(NC(=O)CCC(F)(F)F)ccc2O[C@@H](C)CCCCO[C@@H]1CN(C)C(=O)c1ccccc1 | / | / | / | / | -9.3 | /
CCOC(=O)C1CC(=NO)c2ccc(OC)c(OC)c2C1 (configuration not stated) | 0.4 | 40.4* | -2.4 | -3.1 | / | i
C[C@@H]1CN([C@H](C)CO)S(=O)(=O)c2ccc(C#C[C@@H](C)O)cc2O[C@H]1CN(C)C(=O)CN(C)C | / | / | / | / | -6.3 | /
CC(=O)N1CCN(c2ccc(NC(=O)c3ccc(OCc4ccccc4)cc3)cc2)CC1 | -0.1 | 44.1* | 0.7 | 4.2 | -3.7 | i
O=C(C[C@H]1C=C[C@@H](NC(=O)c2cccc(F)c2)[C@@H](CO)O1)NCCN1CCCC1 | / | / | / | / | 5.9 | /
O=C(C[C@H]1C[C@H]2c3cc(NC(=O)c4cccnc4)ccc3O[C@H]2[C@H](CO)O1)NCc1ccncc1 | / | / | / | / | 0.4 | /
CCOC(=O)c1sc(-c2cccs2)nc1C | -8.1 | 46.5* | -0.9 | -1.2 | -9.5 | i
Cc1[nH]n(-c2ccccc2)c(=O)c1C(=O)c1ccccc1 | -1.8 | 0.6 | -2.5 | 2.3 | -19.3 | /
Cc1[nH][nH]c(=O)c1C(c1ccc(-c2ccc(Cl)c(Cl)c2)o1)c1c(C)[nH][nH]c1=O | -8.5 | 1.4 | 24.6 | -13.4 | 61.3* | /
C=CCNC(=O)/C(C#N)=C/c1c(N2CCCCCC2)nc2ccccn2c1=O | 2.6 | 48.1* | 0.8 | 5.0 | 8.8 | i
O=C(O)CN1CCN(CC(=O)O)CCN(CC(=O)O)CCN(CC(=O)O)CC1 | 1.4 | -9.8 | 0.6 | 0.8 | 59.5* | /
N#C/C(=C/c1cn(-c2ccccc2)nc1-c1cccc(S(=O)(=O)N2CCOCC2)c1)C(=O)NCc1ccco1 | -4.3 | 41.1* | 2.3 | 1.2 | -5.8 | i

Assay outcomes deposited in PubChem by several laboratories.
